# In PubChem BioAssay AID1851 (National Center for Advancing Translational Sciences (NCATS), 2009):
# Screen size: about 16,000 compounds; about 2,600 (16%) were called active. About 20% were inconclusive and are not listed. A selection follows. Values without a mark were called inactive. Calls come from the whole dose curve; as a rule, active = well fitted curve in the direction sought with a large enough effect; inconclusive = small, poorly fitted or top-dose-only effect, or effect the other way; inactive = no such curve, though single readings can be large or run the other way.
# Target: Cytochrome P450 2D6 (Homo sapiens) (UniProt P10635)
# Experiment: Cytochrome panel assay with activity outcomes
# Details: recombinant CYP, pro-luciferin dealkylation, luminescence, p450-cyp2d6; series mostly up to 57.1 µM
# % is set by controls: 0 for no effect and ±100 for the full control effect.
# Chain of Cytochrome P450 2D6 (Homo sapiens) (P10635 whole entry, looked up): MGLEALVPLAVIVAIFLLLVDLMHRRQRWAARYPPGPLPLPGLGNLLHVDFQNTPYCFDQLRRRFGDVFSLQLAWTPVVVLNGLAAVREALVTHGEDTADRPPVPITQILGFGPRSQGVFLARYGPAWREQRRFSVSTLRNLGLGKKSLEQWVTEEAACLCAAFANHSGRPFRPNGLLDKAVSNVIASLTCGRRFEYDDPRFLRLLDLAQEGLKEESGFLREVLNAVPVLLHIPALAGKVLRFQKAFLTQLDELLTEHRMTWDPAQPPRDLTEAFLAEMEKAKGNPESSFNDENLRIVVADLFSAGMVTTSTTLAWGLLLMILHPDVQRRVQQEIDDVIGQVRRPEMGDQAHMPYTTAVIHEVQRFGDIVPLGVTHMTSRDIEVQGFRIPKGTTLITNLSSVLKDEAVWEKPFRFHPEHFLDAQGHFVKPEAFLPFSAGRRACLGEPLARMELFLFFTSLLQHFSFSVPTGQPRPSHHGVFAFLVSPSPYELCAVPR
SMILES,AC50,"activity, negative = inhibition"
COc1cc(OC)c(NC(=S)Nc2cccc(C(C)=O)c2)cc1Cl,15.8 µM (active),–
CCCCC(=O)NNC(=S)NC(=O)c1cccc([N+](=O)[O-])c1,inactive,–
CC(=O)OC[C@@H]1O[C@H](C/C=N\OC[C@@H](O)COCc2ccco2)C=C[C@@H]1OC(C)=O,–,-5.26% [at 11.4 µM]
FC(F)(F)c1ccccc1-c1ccc2ncnc(N3CCOCC3)c2c1,inactive,–
CCOCC(=O)Nc1cc(C(=O)Nc2cccc(C)c2C)ccc1Cl,inactive,–
O=C1OCCC1Sc1nnc(-c2ccc(O)cc2)o1 (configuration not stated),inactive,–
CCn1c(SCC(=O)OC)nnc1C1CCCCC1,inactive,–
Cc1ccccc1-c1ccc2ncnc(NC3CC3)c2c1,7.94 µM (active),–
COCCn1c(=O)c(-c2cn(C)c3ccccc23)nc2cnc(Oc3cccc(Cl)c3)nc21,inactive,–
O=C1[C@H]2[C@H]3[C@H](O)[C@H](O)C/C(=N/OC[C@@H](O)COCc4ccco4)[C@@H]3CC[C@@H]2C(=O)N1C1CCCCC1,–,7.51% [at 11.4 µM]
Cc1ccc(S(=O)(=O)NC(=O)Nc2ncn[nH]2)cc1,–,4.38% [at 11.4 µM]
O=S(=O)(Nc1ccc(Cc2ccncc2)cc1)c1cccs1,0.355 µM (active),–
N#CC1=C(SCC(N)=O)NC2=C(C(=O)c3ccccc32)C1c1ccc(Cl)cc1 (configuration not stated),inactive,–
COc1ccc(NC(=O)C2CCN(C(=O)c3cccs3)CC2)c(OC)c1,inactive,–
CSc1nncc(/C(C)=N\Nc2ccccc2)n1,inactive,–
CC(CO)(CO)Nc1ncnc2ccccc12,–,-4.58% [at 11.4 µM]
Cc1cccc(NS(=O)(=O)c2c(C)n[nH]c2C)c1,inactive,–
CCC(C)(C)n1nnnc1C(c1cc2cc3c(cc2[nH]c1=O)OCO3)N1CCCCC1 (configuration not stated),inactive,–
N#C/C(=C\c1ccc(O)c(O)c1)C(=O)NCCCc1ccccc1,31.6 µM (active),–
COC(=O)[C@@]1(Cc2ccccc2)[C@H]2c3cc(C(=O)N4CCCC4)n(Cc4cccc5ccccc45)c3C[C@H]2CN1C(=O)c1ccccc1,inactive,–
COC(=O)c1ccc(Oc2coc3cc(OCc4cnn(-c5ccccc5)c4)ccc3c2=O)cc1,inactive,–

SMILES,AC50,"activity, negative = inhibition"
CCNc1ncc2nc(-c3ccc(Cl)cc3)c(=O)n(C3CC3)c2n1,inactive,–
CC(C)C(=O)Nc1ccc(NC(=O)c2cccnc2)cn1,inactive,–
Fc1ccc(COc2ccc(Br)cc2CNCc2ccncc2)cc1,0.126 µM (active),–
O=C(N/N=C/c1cccc(OC2CSC2)c1)c1ccccc1O,inactive,–
Cc1ccc(C(OC(=O)c2ccco2)C(=O)NC2CCCCC2)cc1 (configuration not stated),inactive,–
CC(C)n1c(N2CCN(C(=O)Nc3ccccc3)CC2)nc2ccccc21,inactive,–
NS(=O)(=O)Cc1noc2ccccc12,inactive,–
CCNc1ncc2nc(-c3cc(F)cc(F)c3)c(=O)n(CCc3ccccc3)c2n1,15.8 µM (active),–
CCOc1ccc(NC(=O)c2oc3ccccc3c2NC(=O)CC)cc1,inactive,–
COc1ccc(CN2CCN(C(=O)CC(C)C)CC2)c(OC)c1OC,inactive,–
CC(C)N(C(=O)CSc1nc2ccccc2n1-c1ccccc1)C(C)C,inactive,–
O=C(NOC(=O)c1cc(Br)ccc1Cl)c1cccs1,inactive,–
COc1ccc(-c2nc3cnc(OC)nc3n(-c3ccc(OC)cc3)c2=O)cc1,inactive,–
COC(=O)N1CCC2(CCN(Cc3nccs3)CC2)CC1,inactive,–
NCCSCc1ccccc1Cl,3.16 µM (active),–
NS(=O)(=O)c1cc2c(cc1C(F)(F)F)N[C@H](Cc1ccccc1)NS2(=O)=O,–,-5.27% [at 25.6 µM]
O=C(CN1CCCCC1)Nc1nnc(-c2ccc([N+](=O)[O-])cc2)s1,inactive,–
CCNc1ncc2nc(-c3cn(C)c4ccccc34)c(=O)n(Cc3cccs3)c2n1,inactive,–
CS(=O)(=O)N1CC(C(=O)NC2CC2)Oc2ccc(Cl)cc21 (configuration not stated),inactive,–
O=C(CSc1nnc(Cn2nnc3ccccc32)o1)Nc1cccc(Cl)c1,12.6 µM (active),–
CCCC(=O)Nc1c(C)n[nH]c1C,inactive,–

SMILES,AC50,"activity, negative = inhibition"
CC[C@@H]1OC(=O)[C@H](C)[C@H](O[C@@H]2C[C@](C)(OC)[C@H](O)[C@H](C)O2)[C@H](C)[C@H](O[C@@H]2O[C@@H](C)C[C@@H](N(C)C)[C@@H]2O)[C@](C)(O)C[C@H](C)C(=O)[C@H](C)[C@H](O)[C@]1(C)O,–,5.87% [at 25.6 µM]
Cc1cc(C)nc(SCC(=O)Nc2ccccc2[N+](=O)[O-])n1,inactive,–
COc1cccc(Nc2ncc3nc(-c4cccs4)c(=O)n(-c4ccccc4)c3n2)c1,inactive,–
COc1ccc2[nH]cc(CCNc3ncnc4ccc(-c5ccoc5)cc34)c2c1,5.01 µM (active),–
Cc1cccc(/C(N)=N/OC(=O)CCCN2C(=O)c3ccccc3C2=O)c1,inactive,–
OC[C@@H](O)[C@@H](O)[C@@H](O)[C@@H](O)c1nc2ccc(Cl)cc2[nH]1,–,19.4% [at 11.4 µM]
CCOC(=O)/C(C#N)=C\c1ccc(OCC(=O)Nc2ccc(C)cc2C)c(OC)c1,inactive,–
Cc1nnc(-c2cnn(-c3ccccc3)c2N)n1Cc1ccc(F)cc1,inactive,–
COc1cccc(Cn2c(=O)c(-c3cccs3)nc3cnc(OCc4ccccc4)nc32)c1,inactive,–
Cc1nc2c3cnn(-c4ccc(C)c(C)c4)c3ncn2n1,inactive,–
COc1ccc2c3c([nH]c2c1)[C@@H]1C[C@@H]2[C@@H](C[C@H](O)[C@H](OC)[C@H]2C(=O)O)CN1CC3,–,3.02% [at 25.6 µM]
CSC1=N/C(=C\c2ccc(Br)o2)C(=O)S1,inactive,–
CO/N=C(\C(=O)N[C@@H]1C(=O)N2C(C(=O)O)=C(COC(C)=O)CS[C@@H]12)c1csc(N)n1,inactive,–
CCOC(=O)N/N=C1/C[C@@H](O)[C@@H](O)[C@@H]2[C@@H]3C(=O)N(C(C)(C)C)C(=O)[C@H]3CC[C@H]12,–,-1.55% [at 11.4 µM]
c1ccc(C(c2ccccc2)N2CCC3(CCNCC3)CC2)cc1,inactive,–
Cc1cc(C)n(-c2nc(NC(C)(C)C)nc(NC(C)(C)C)n2)n1,inactive,–
O=[N+]([O-])c1ccccc1/C=N/n1c(COc2ccccc2)n[nH]c1=S,inactive,–
O=C(Oc1ccccc1)N1CCC2(CCCN(c3ccc(-c4ccccc4)cc3)C2)CC1,inactive,–
O=C(CSc1nc(-c2ccccc2)cs1)N1CCc2ccccc21,inactive,–
CN(CCCNC(=O)c1ccc(/C=N/O)nc1)CCCN(C)Cc1ccccc1,2.82 µM (active),–
